Rows were chosen to be rich in hits. Some 4.6% of all compounds tested hit in one or more screens of this group.
TIM10 inh: TIM10 yeast growth inhibition; S. cerevisiae TIM10 strain growth, BacTiter-Glo luminescence, 24 h; inhibition, % at 10 µM; hit rate 1.4% among 330,000; AID 463195;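 active = inhibition of 40% or more at the single tested concentration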;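 also: wild-type TIM10 isogenic control strain grown at permissive 25 °C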
SKKanGAS inh: blocks kanamycin growth of S. pyogenes SKKanGAS strain | BacTiter-Glo, 6 h | inhibition, % at 7.5 µM | hit rate 1.3% among 300,000 | AID 1662;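 active = mean replicate score, as percent of positive control median, at least 50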;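 also: strain carries kanamycin resistance gene driven by streptokinase promoter and grows in 40 µg/ml kanamycin; loss of luminescence reflects streptokinase promoter inhibition or plain growth inhibition; 0% = median of DMSO wells and 100% = positive control at its reference dose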
NLRP3 yeast inh: NALP3 inhibition in yeast | Yeast reconstituted NLRP3/ASC/caspase-1, beta-gal luminescence, 24 h | inhibition, % at 10 µM | hit rate 0.39% among 330,000;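 active = inhibition of 50% or more; inactive = inhibition below 50%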;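 also: plate controls were induced DMSO wells for no effect and uninduced yeast grown without galactose for full effect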
tim10-1 inh: inhibits growth of tim10-1 mutant yeast; AID 463190; inhibition, % at 20 µM; S. cerevisiae tim10-1 ts strain growth, BacTiter-Glo, 24 h; hit rate 2.2% among 330,000;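 active = inhibition of at least 40%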;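 also: mutant grown at 25 °C; 0% = DMSO wells with yeast and 100% = wells holding no yeast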
PfHsp90 set2: growth inhibition of yeast expressing Plasmodium Hsp90. S. cerevisiae expressing PfHsp90, BacTiter-Glo ATP, 48 h; yeast lacking PDR1 and PDR3 efflux regulators. inhibition, % at 9.4 µM. hit rate 0.32% among 310,000. AID 504621;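 active = every replicate shows inhibition above about 80%, whatever the replicate mean, limit read from the data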;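 also: 0% = DMSO neutral controls and 100% = 20 µM radicicol positive controls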
tim23-1 inh: tim23-1 yeast growth inhibition; S. cerevisiae tim23-1 growth, BacTiter-Glo luminescence, 24 h; inhibition, % at 20 µM; hit rate 1.3% among 330,000; AID 463212;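 active = growth inhibition of the mutant yeast at or above 50%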;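 also: temperature-sensitive mutant grown at 25 °C; plate controls were DMSO-treated mutant yeast for no effect and medium wells lacking yeast for full effect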
tim23-1 conf: confirmation of tim23-1 mutant yeast growth inhibitors. S. cerevisiae tim23-1 growth, BacTiter-Glo luminescence, 24 h. inhibition, % at 20 µM. hit rate 83% among 4,400. shares compounds with tim23-1 inh;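 active = inhibition above about 39% in either of two replicate wells at 20 µM, limit read from the data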;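 also: temperature-sensitive tim23-1 mutant grown at 25 °C; 0% = DMSO wells with yeast and 100% = medium wells without yeast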
Starred values were filed as active, the others as inactive; · = no result given; ! = a repeat was not active.

SMILES	TIM10 inh	SKKanGAS inh	NLRP3 yeast inh	tim10-1 inh	PfHsp90 set2	tim23-1 inh	tim23-1 conf
CN1CCN(C(=O)c2cc([N+](=O)[O-])cc([N+](=O)[O-])c2)CC1	8.3	3.6	3.9	-4.6	-1.9	10.3	·
CCCCCCCCNCCS(=O)(=O)NC1CCCCC1	·	·	·	·	-32.3	·	·
COC(=O)c1ccc(CNCC(O)COc2ccc(-c3ccccc3)cc2)cc1 (stereo unspecified)	16.2	4.3	39.3	-23.5	-28.0	-32.2	·
Cc1[nH]c(-c2ccc(F)cc2)cc1C(=O)N1CCN(c2cccc(Cl)c2)CC1	36.2	67.0*	7.4	36.2	-33.9	54.1*	-5.8
O=C(NC(=S)Nc1ccccc1N1CCOCC1)c1ccco1	33.3	-18.2	-33.5	38.6	-15.6	54.7*	37.8
Cc1ccc(N=Cc2cc(Cl)cc(Cl)c2O)nc1	10.4	-0.6	5.4	8.5	-33.6	66.0*	75.9*
Cc1nc(-c2cccnc2)sc1C(=O)Nc1ccc(C(F)(F)F)cc1	19.9	-2.9	9.2	37.1	-1.6	23.8	·
C=CCOc1ccc(C2/C(=C(/O)c3ccc(OC)cc3)C(=O)C(=O)N2CCN2CCNCC2)cc1 (stereo unspecified)	4.0	-1.1	6.1	9.2	6.9	-8.2	·
c1cnc2c(c1)ccc1cccnc12	6.2	23.9	9.3	11.3	125.4*!	59.1*!	44.1*
CCOc1ccc(NC(=O)[C@H](Cc2ccccc2)NC(=O)C2CCNCC2)cc1	-4.1	-1.5	2.7	-5.5	6.1	2.3	·
CC1=NN(c2ccc(C)c(C)c2)C(=O)/C1=C\C=C\c1ccc([N+](=O)[O-])o1	22.4	9.0	17.3	-22.3	7.0	50.3*	-32.6
CC(C(Sc1ccccc1N)c1ccccc1)[N+](=O)[O-] (stereo unspecified)	26.5	4.5	36.3	28.7	3.8	58.4*	57.3*
CCOc1ccc(N2C(=O)CC(Sc3nc4ccc(OCC)cc4s3)C2=O)cc1 (stereo unspecified)	-7.2	5.5	18.8	-4.9	5.9	-20.4	·
c1ccc(-c2ccnc3nc(N4CCN(c5ccccc5)CC4)nn23)cc1	30.1	-2.3	15.6	17.0	-89.1	51.4*	37.0
O=C(NC(=S)Nc1cccc(O)c1)C1CCCCC1	35.2	·	-9.6	27.5	·	50.8*	42.4*
CCn1c(=O)c(CCC(=O)N2CCN(c3ccccn3)CC2)c(C)c2c(C)nn(-c3ccccc3)c21	24.7	34.8	21.1	24.3	-16.7	32.3	·
CC(=O)c1cccc(NC(=O)NC2CC(=O)N(c3ccc4c(c3)OCCO4)C2)c1 (stereo unspecified)	5.0	-0.5	17.6	7.8	·	8.5	·
CC(C)C[C@@H](CN)NC(=O)c1nc[nH]c1C(=O)N[C@@H](CC(C)C)C(=O)CNC[C@H](C)NC(=O)c1nc[nH]c1C(=O)N[C@@H](CC(=O)O)C(=O)O	·	·	·	·	15.9	·	·
c1ccc(-c2cn3c4c(sc3n2)CCCC4)cc1	33.7	-2.4	35.3	24.4	13.2	54.8*	59.7*
Cc1ccc(S(=O)(=O)N(CC(=O)N2CCC(C)CC2)Cc2ccccc2F)cc1	38.0	1.7	16.7	23.6	0.0	35.6	·
Nc1nc2ccc(C(=O)Nc3ccccc3)cc2s1	11.6	7.4	12.6	10.6	-0.2	26.3	·
CCOC(=O)/C(C#N)=C/c1cc2cc(C)c(C)cc2nc1Cl	30.0	-2.6	15.6	-3.3	4.2	61.9*	69.5*
CCCn1c(C)cc(/C=C(\C#N)C(=O)OCC(=O)N(CC)c2c(N)n(Cc3ccccc3)c(=O)[nH]c2=O)c1C	·	·	·	·	-17.9	·	·
Cc1c2c(nc3ccccc13)CC(C)(C)CC2=O	-6.3	-2.7	11.4	5.5	6.4	24.2	·
CC(=O)N(c1cc(C)ccc1C)c1ccccc1[N+](=O)[O-]	·	·	·	·	-9.3	·	·
O=C(NC1CC1)c1ccc(CSCc2ccccc2Cl)o1	-16.1	0.2	23.5	18.8	21.9	22.3	·
O=C1NC(c2cccc(Br)c2)=N/C1=C\c1ccco1	30.9	1.9	6.5	26.3	15.0	56.0*	35.5
COc1ccccc1C(=O)Nc1cc(-c2ccc(C)cc2)no1	27.5	3.8	23.7	29.4	16.7	55.4*	46.9*
COc1ccccc1NC(=S)NC(=O)CC(C)C	25.3	-4.0	23.0	28.1	-10.8	51.4*	27.1

From PubChem BioAssay
